Rows were chosen to be rich in hits. Some 11% of all compounds tested hit in one or more screens of this group.
Sfp PPTase inh: inhibitors of Bacillus subtilis Sfp phosphopantetheinyl transferase | Q9F4F7 | Biochemical Sfp PPTase activity, qHTS | Potency, µM, for inactives: largest response in the series, negative = inhibition, most hits filed as inhibitors | 310,000 compounds, 3.5% hits | AID 1490;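 note: the enzyme is Sfp with the accession as filed and its product quenches rhodamine fluorescence; potency is the fitted concentration of half-maximal effect; 0% = enzyme reaction without inhibitor and -100% = no enzyme wells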
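Fluorescence-quenching assay with 15 nM Sfp, 5 uM rhodamine-CoA and 12.5 uM BHQ-2-labelled ybbR peptide in pH 7.6 Hepes/MgCl2 buffer. Enzyme was pre-incubated with compound for 15 min at room temperature. Rate was taken from the 30-min fluorescence change (525/598 nm).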
Tau fibril ThT: blocks human tau fibril formation measured by thioflavin T | 270,000 compounds, 2.1% hits | recombinant tau K18 P301L, heparin-induced fibrillization, ThT fluorescence | AID 1460 | P10636 | Potency, µM (top dose mostly 57.4 µM), for inactives: top-dose activity, negative = inhibition, most hits filed as inhibitors; note: potency is the fitted concentration of half-maximal effect; nearly all actives have a fitted effect of over 55% in size
Target sequence (P10636 561-689 P618L limits assumed): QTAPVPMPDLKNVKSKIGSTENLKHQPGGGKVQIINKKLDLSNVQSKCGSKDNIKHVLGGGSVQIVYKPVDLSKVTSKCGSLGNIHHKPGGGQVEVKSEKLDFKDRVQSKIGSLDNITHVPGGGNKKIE
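Tau K18 P301L fragment (15 uM unlabeled plus 0.24 uM Alexa 594-labeled) in 100 mM sodium acetate pH 7 with compound, fibrillization induced by 20 uM heparin for 6 hr at 37 C. Thioflavin T (30 uM) added, fluorescence read after 1 hr (ex 450, em 510 nm).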
Tau FP inhib: tau fibrillization inhibition (FP). Potency, µM (titrated, usually from 57.7 µM), inactives show top-dose activity, negative = inhibition, actives largely listed as inhibitors. 280,000 compounds, 0.39% hits. P10636. K18 P301L tau heparin fibrillization, Alexa594 FP, 6 h; note: potency is the fitted concentration of half-maximal effect; nearly all actives have a fitted effect of over 55% in size
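Quantitative HTS format: compounds meet 15 uM recombinant K18 P301L tau and Alexa 594-tau tracer in 100 mM sodium acetate pH 7; 20 uM heparin triggers fibrillization at 37 C over 6 hr; FP gives the signal.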
G9a block: inhibitors of human histone lysine methyltransferase G9a; G9a H3K9 monomethylation, AlphaScreen, 2 h; Potency, µM (series often up to 102 µM), without a hit: at the top dose activity, negative = inhibition, actives largely listed as inhibitors; 350,000 compounds, 8.8% hits; note: potency is the fitted concentration of half-maximal effect; nearly all actives have a fitted effect of over 75% in size
Target sequence (Q96KQ7 913-1193 limits assumed): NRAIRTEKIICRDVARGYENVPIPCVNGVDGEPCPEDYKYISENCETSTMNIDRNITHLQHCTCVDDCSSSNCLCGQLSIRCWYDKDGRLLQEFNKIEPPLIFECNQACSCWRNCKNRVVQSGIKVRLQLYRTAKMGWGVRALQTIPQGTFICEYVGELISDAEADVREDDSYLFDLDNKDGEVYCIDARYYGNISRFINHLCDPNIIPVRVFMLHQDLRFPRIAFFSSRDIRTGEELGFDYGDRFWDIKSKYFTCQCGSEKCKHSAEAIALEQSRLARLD
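Chemiluminescent proximity detection of H3K9 monomethylation, read after 10 min bead incubation in the dark. Reaction: 20 nM G9a, 500 nM biotin-H3K9 peptide, 20 uM SAM cofactor, 2 h, room temperature, following 15 min enzyme-compound preincubation.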
FBPA coupling cs: inhibits coupling enzyme system, counter-screen for aldolase hits. coupling enzyme system counterscreen, AmpLite Red fluorescence. activity change, negative = inhibition, % at 58.2 µM, hits read low. 290,000 compounds, 0.67% hits; in the data active = activity change below about -30%
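Coupling enzymes only (glyceraldehyde-3-phosphate) + compound, at 57.5 uM final, 10 min RT; add substrate/coupling/AmpLite Red mix, 20 min RT; fluorescence ex 525/em 598 nm. Actives flag coupling-system interference.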
Tau fluor cs: counter-screen for tau fibril formation inhibitors | tau K18 P301L (four-repeat tau fragment) Alexa594 fluorescence, heparin fibrillization | Potency, µM (top dose mostly 57.7 µM), for inactives: at the top dose activity change, negative = decrease | 280,000 compounds, 0.93% hits | AID 1463; note: potency is the fitted concentration of half-maximal effect; nearly all actives have a fitted effect of over 55% in size
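Human K18 P301L tau (15 uM unlabeled plus 0.24 uM Alexa 594-labeled, final) in 100 mM sodium acetate pH 7 was mixed with compound and 20 uM heparin and incubated 6 hr at 37 C.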
An asterisk follows results filed as active; ? = inconclusive; / = no result given; [ ] = another dose, or the depositor's remark. Unless noted, calls come from the whole dose curve; as a rule, active = well fitted curve in the direction sought with a large enough effect; inconclusive = small, poorly fitted or top-dose-only effect, or another doubt; inactive = no such curve, though single readings can be large; an effect the other way counts as inactive or inconclusive. Unless noted, % is set by controls: 0 for no effect and ±100 for the full control effect.

SMILES | Sfp PPTase inh | Tau fibril ThT | Tau FP inhib | G9a block | FBPA coupling cs | Tau fluor cs
Nc1ccc(-c2nc3cc(N)ccc3s2)cc1 | 7% | 14µM* | -1% | 8% | -4 | ?
N=C(C[C@@H](O)COc1ccccc1-c1ccccc1)N1CCCCC1 | -4% | -14% | 0% | / | 0 | -4%
Cc1cc(N2C(=O)C3C4CC(c5ccccc5)C(C4)C3C2=O)no1 (centres undefined) | 24% | -1% | 7% | -30% | 0 | 3%
Cc1ccc(-c2nc(C(=O)NCc3ccc(Cl)cc3)c3n2CCCCC3)cc1 | / | 2% | -5% | 6%[59 µM] | / | -22%
CCSc1nnc(N2C(=O)C(O)=C(C(=O)c3ccco3)C2c2cccc(OC)c2)s1 (centres undefined) | ? | / | / | 35µM* | / | /
Cc1ccc2c(N)c(C(=O)N(c3ccccc3)c3ccccc3)sc2n1 | ? | -2% | ? | 14µM* | -21 | ?
CCOC(=O)c1sc(=S)n(C)c1NC(=O)c1ccccc1C | 22µM* | ? | -3% | 3.2µM* | 6 | -19%
COCCN(C(=O)C1CC(=O)N(Cc2ccc(C)cc2)C1)c1c(N)n(CC(C)C)c(=O)[nH]c1=O (centres undefined) | / | / | / | 6%[2.33 µM] | / | /
CCCCCCC1(C)NC(=S)N(c2ccccc2)N1 (centres undefined) | ? | ? | -8% | 14µM* | -1 | -7%
COc1cc(NC(=O)Cn2c(=O)n(C(C)C)c(=O)c3oc4ccccc4c32)cc(OC)c1 | / | 7% | ? | 1%[59 µM] | / | -28%
O=C(CN1CCN(c2ccc(F)cc2)CC1)NCC1CCCO1 (centres undefined) | 12% | -6% | -10% | 25% | -1 | -5%
O=C1CCC=C1C(O)c1ccc(Cl)cc1 (centres undefined) | -8% | 5% | 3% | / | 0 | 2%
CCOC(=O)C1CCN(C(c2cccc(F)c2)c2c(O)cc(C)n(Cc3ccco3)c2=O)CC1 (centres undefined) | / | ? | -15% | -37%[59 µM] | / | -11%
CN1CCN(S(=O)(=O)c2cccc(C(=O)N(C)CC(=O)Nc3ccc(F)c(F)c3F)c2)CC1 | / | / | / | 1.8µM* | / | /
OC1(CC#CCN2CCCCC2)c2ccccc2-c2ccccc21 | 13% | 1% | 1% | 24% | -2 | 7%
CCOc1ccc(C2NC(=O)c3ccccc3O2)cc1OC (centres undefined) | 15% | / | / | -1% | -1 | /
O=C(Nc1ccc(S(=O)(=O)Nc2nccs2)cc1)c1cc(-c2ccccc2)nc2ccccc12 | 4% | -13% | ? | 7.9µM* | 1 | ?
CCOC(=O)c1c(-c2ccc(C)o2)csc1N | ? | ? | 10% | 10µM* | -29 | -24%
Cc1cc(C(=O)Nc2ccc3[nH]ccc3c2)no1 | 3% | ? | 1% | -33% | 0 | -20%
S=c1[nH]c(-c2ccccc2)cn1/N=C/c1cccc2ccccc12 | -11% | 3.5µM* | 10% | -43% | -1 | ?
CCN(CC)S(=O)(=O)c1ccc(C)c(NC(=O)CN2C(=O)NC3(CCCC3)C2=O)c1 | 3% | / | / | ? | -4 | /
CCOc1ccccc1CNC(=O)c1nc(-c2ccc(Cl)cc2)n2c1CCCCC2 | / | -8% | 3% | 10µM* | / | 1%
C[C@H](N)c1nnc(SCC(=O)N(C)C)o1 | ? | -13% | -6% | 8.9µM* | 1 | -5%
CCOC(=O)C1CCN(C(=O)COC(=O)c2ccccc2C(=O)c2ccc(Cl)cc2)CC1 | / | / | / | 17%[0.501 µM] | / | /
COC(=O)c1ccc(-n2nnnc2SC)cc1 | ? | -14% | -9% | 10µM* | 1 | -13%
COc1ccc(-c2nc3c4ccccc4ccn3c2CN2CCCCC2)cc1 | 13% | -4% | -4% | 40µM* | -3 | -11%
O=C(NC1CCCC1)c1ccc2nc[nH]c2c1 | 7% | 0% | 1% | 1%[12.7 µM] | 0 | 7%

Compound activity: PubChem BioAssay, National Center for Advancing Translational Sciences (NCATS)
